This note sets out measurements from PubChem BioAssay AID1565 (Sanford-Burnham Center for Chemical Genomics, 2009).

In all, about 290,000 compounds went through this assay and about 3,200 (1.1%) were called active. Rule as the data show it: active = inhibition above about 60%; inactive = the rest. The sample as a whole holds a higher share of actives than the screen did.

In the assay the target is Phosphoethanolamine/phosphocholine phosphatase (Homo sapiens) (UniProt Q8TCT1). The assay is described as follows: PubChem AID 1565. Particulars: recombinant PHOSPHO1, absorbance phosphatase assay; at 13.3 µM; stronger effect = higher value.
Sequence of Phosphoethanolamine/phosphocholine phosphatase (Homo sapiens) (Q8TCT1 whole entry, looked up): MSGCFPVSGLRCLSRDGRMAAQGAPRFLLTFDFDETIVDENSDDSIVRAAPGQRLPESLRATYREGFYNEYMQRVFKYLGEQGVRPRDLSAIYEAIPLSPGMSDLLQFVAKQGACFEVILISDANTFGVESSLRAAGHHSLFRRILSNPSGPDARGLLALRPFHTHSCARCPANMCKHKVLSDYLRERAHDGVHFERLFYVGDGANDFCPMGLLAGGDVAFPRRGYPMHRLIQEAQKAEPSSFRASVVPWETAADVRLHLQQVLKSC
For the compound `COc1cc(Cl)c(C)cc1NC(=O)CSc1nnc(-c2cccnc2)n1Cc1ccco1`, the inhibition – broadly, the change of the read-out against control, counted positive when it falls – is 28.9% (inactive).

In the case of `CCOC(=O)N1CCN(CCC(=O)Nc2ccccc2)CC1`, the inhibition is 44.4% (inactive).

In the case of `Cc1c(CCC(=O)O)c(=O)oc2cc(OCc3ccc(Br)cc3)ccc12`, the inhibition is 4.7% (inactive).

With `COc1ccc(CCNC(=O)CN(C)S(=O)(=O)c2ccc3nc(C)sc3c2)cc1OC`, the inhibition is 3.8% (inactive).

`Cc1cc2nnc(SCC(=O)N3CCN(c4ccccc4)CC3)n2c(N)n1`: the inhibition is 40.7% (inactive).

With `Nc1ccc(-c2nnc(-c3ccc(-c4ccccc4)cc3)o2)cc1`, the inhibition is 71.5% (active).

`C(=C\c1ccccc1)/CSc1nnc(-c2cccnc2)n1Cc1ccco1`: the inhibition is 70.5% (active).

For the compound `COc1ccc(C2CC(=O)NC(=O)C2)cc1`, the inhibition is 22.9% (inactive).

Take `NC(=O)COc1ccc2c3c(c(=O)oc2c1)CCCCC3`: the inhibition is 18% (inactive).

Take `O=C(/C=C/c1cccc(C(F)(F)F)c1)N1CCN(c2ccccn2)CC1`: the inhibition is 23.3% (inactive).

Take `CSCCC(NC(=O)c1ccc(=O)n(C)n1)c1nc2ccccc2[nH]1` (configuration not stated): the inhibition is 79.8% (active).

For the compound `Cc1ccc(NC(=S)Nc2ccc(F)cc2)cc1`, the inhibition is 19.2% (inactive).

For `Cc1ccc(N(C(=O)c2snc(C(N)=O)c2N)C(C(=O)NCC2CCCO2)c2c[nH]c3ccccc23)cc1` (configuration not stated), the inhibition was 35.7% (inactive).

Take `COC(=O)c1ccc(S(=O)(=O)N2CCc3ccccc3C2)cc1`: the inhibition was 44.4% (inactive).

For `CCc1ccc(NC(=O)CSc2nc3ccccc3c(=O)n2CCN2CCOCC2)cc1`, the inhibition is 2.3% (inactive).

As to `CCOC(=O)c1c(N)sc(C(C)=O)c1C`, the inhibition was 33% (inactive).

Consider `COCC1CCN(C(=O)c2ccc3oc(Cc4ccccc4)nc3c2)C1` (configuration not stated), for which the inhibition was 27.6% (inactive).

As for `O=C(O)CSCC(=O)Nc1ccc(C(F)(F)F)cc1`, the inhibition was 46.4% (inactive).

`Cc1nc2sc(C(c3ccco3)N3CCOCC3)c(O)n2n1` (configuration not stated): the inhibition was -2.3% (inactive).

Turning to `COc1ccc(CCNC(=O)C2CCCN2C(=O)Nc2ccccc2)cc1OC` (configuration not stated), the inhibition was 23.5% (inactive).

With `CCOC(=O)c1sc(NC(=O)c2ccncc2)nc1C`, the inhibition was -5.8% (inactive).

Regarding `CCc1ccc(N(C(=O)c2csnn2)C(C(=O)NC2CCCCC2)c2ccncc2)cc1` (configuration not stated), the inhibition was 41.6% (inactive).

In the case of `COc1ccc(NC(=O)C2CCC(CNS(=O)(=O)c3csc(C(N)=O)c3)CC2)cc1OC` (configuration not stated), the inhibition was 48.8% (inactive).

Consider `Cc1occc1C(=O)N/N=C/c1ccc(-c2cccc([N+](=O)[O-])c2)o1`, for which the inhibition was 40.3% (inactive).

Take `C/C(=N\NC(=O)c1ccc2ccccc2c1)c1cccnc1`: the inhibition was -19.7% (inactive).

For the compound `Cc1nonc1NC(=O)c1oc2ccccc2c1C`, the inhibition was 24% (inactive).

For the compound `COc1ccc(-c2nnc(SC(=O)N3c4ccccc4Sc4ccccc43)o2)cc1`, the inhibition was 81.1% (active).

On to `CCOc1ccc2c(c1)c(=O)c(S(=O)(=O)c1ccc(C)cc1)cn2CC`, for which the inhibition is 47.5% (inactive).

Consider `NS(=O)(=O)c1ccc(CCNC(=S)Nc2ccc(S(N)(=O)=O)cc2)cc1`, for which the inhibition is 78.5% (active).

As to `Fc1ccc(OCc2nn3c(Cn4nnc5ccccc54)nnc3s2)cc1`, the inhibition was 82.3% (active).

Regarding `O=C(Cn1nnc2ccccc2c1=O)NCc1ccc(Cl)cc1`, the inhibition is 62.9% (active).

With `CCOC(=O)c1ccc(NC(=O)CSc2nnc(COc3ccccc3OC)n2C)cc1`, the inhibition is 6.3% (inactive).

Consider `COc1ccc(NC(=O)CSc2nnc(-c3cccs3)n2Cc2ccco2)cc1OC`, for which the inhibition is 19.4% (inactive).

`CCOCCCN(C)C1CCN(C(=O)c2oc3ccccc3c2NC(=O)Cc2cccc([N+](=O)[O-])c2)CC1`: the inhibition was 16.9% (inactive).

For `Cc1cc(C)cc(NS(=O)(=O)c2ccc(F)cc2)c1`, the inhibition is 28.3% (inactive).

Regarding `CN(C)c1cccc(C(=O)N2CCC(n3nccc3NC(=O)C3CCOC3)CC2)c1` (configuration not stated), the inhibition is 27.6% (inactive).

Regarding `Cc1cccc(N(C)C(=O)c2cc(S(=O)(=O)N3CCCCC3)c[nH]2)c1`, the inhibition was 25.4% (inactive).

As for `Cn1c(-c2sccc2OCc2cccc(C(F)(F)F)c2)n[nH]c1=S`, the inhibition is 36.7% (inactive).

For the compound `CSCc1nnc(NC(=O)c2ccc(S(=O)(=O)N3CCCCC3C)cc2)o1` (configuration not stated), the inhibition is 32.3% (inactive).

With `COc1ccc2c(c1)c1nc3n(c(=O)c1n2CC(=O)Nc1ccccc1)CCS3`, the inhibition was -27.3% (inactive).

Regarding `COc1ccc(NS(=O)(=O)c2ccc(NC(=S)NC(=O)CC(C)C)cc2)cc1`, the inhibition is -49.5% (inactive).

In the case of `CCn1c(SCC(=O)c2ccc3ccccc3c2)nnc1-c1cccs1`, the inhibition is 17.7% (inactive).

In the case of `Cc1cc(CNC(=O)c2cccc([N+](=O)[O-])c2)c2ccccc2n1`, the inhibition was -3% (inactive).

For the compound `Cc1cc(S(=O)(=O)NCc2ccccn2)c(Cl)cc1Cl`, the inhibition is 29.5% (inactive).

As to `CCCCn1c(=S)[nH]c2cc(S(=O)(=O)N3CCCCC3)ccc21`, the inhibition was 99.7% (active).

`COc1ccc(N2C(=O)CC(Sc3n[nH]c(-c4ccc(C)cc4)n3)C2=O)cc1` (configuration not stated): the inhibition was 10.2% (inactive).

On to `CSCCC(NC(=O)c1cc([N+](=O)[O-])cc([N+](=O)[O-])c1)c1nc2ccccc2[nH]1` (configuration not stated), for which the inhibition was -8.6% (inactive).

With `O=C(CSc1nnc(-c2cccnc2)n1CCc1ccccc1)NCc1ccccc1`, the inhibition was 1.5% (inactive).

Take `Cc1c(CCC(=O)N[C@@H](CC(C)C)C(=O)O)c(=O)oc2c(C)c3oc4c(c3cc12)CCCC4`: the inhibition is 31.6% (inactive).

`Cc1nn(C)cc1C(=O)NNC(=S)Nc1ccc(Cl)cc1`: the inhibition was 97.7% (active).

Consider `CC1(C)Cc2ccccc2/C(=C/C(=O)c2ccccc2)N1`, for which the inhibition is 24.1% (inactive).

Consider `Cc1cc(C)n2nc(CNS(=O)(=O)c3c(F)c(F)c(F)c(F)c3F)nc2n1`, for which the inhibition was 64.9% (active).

Take `O=C(Cn1ncc2c3ccccc3n(Cc3ccccc3)c2c1=O)NCc1ccccn1`: the inhibition was -6.3% (inactive).

Regarding `N#Cc1c(-c2ccccc2)cc(-c2ccccc2)nc1SCC(=O)O`, the inhibition is -12.1% (inactive).

For the compound `CCCCCCC(=O)Nc1nc(C)c(-c2csc(Nc3cccc(OC)c3)n2)s1`, the inhibition was 104% (active).

With `CCc1cccc(C)c1NC(=O)CSc1nnc(-c2ccco2)n1N`, the inhibition is 22.6% (inactive).

With `Cc1nn(CC(=O)NCCc2ccccc2)c(=O)c2cc3occc3n12`, the inhibition was -36.2% (inactive).

Regarding `CCOC(=O)C1=C(CN2CCc3ccccc32)NC(=O)NC1c1ccc(Cl)cc1` (configuration not stated), the inhibition is 18.7% (inactive).

On to `Cc1ccc(NC(=O)CSc2nnc(-c3cnccn3)n2Cc2ccco2)cc1C`, for which the inhibition is -3.2% (inactive).

With `Cc1ccc(S(=O)(=O)c2nnn3c2nc(N2CCN(c4ccccn4)CC2)c2ccccc23)cc1`, the inhibition was 14.6% (inactive).

Take `CC(=O)N[C@@H](C)C(=O)N1CCC(n2nccc2NC(=O)CCCc2ccccc2)CC1`: the inhibition is 61.6% (active).

For the compound `CCOc1ccc(CN2CCC(n3nccc3NC(=O)C3CC3)CC2)cc1CO`, the inhibition is 12.7% (inactive).

With `Cc1ccc(NC(=O)CCNS(=O)(=O)c2ccc3c(c2)oc(=O)n3C)cc1C`, the inhibition is -21.8% (inactive).

With `COc1ccc(-n2nc(C(=O)NCC(=O)N3CCCCCC3)c3ccccc3c2=O)cc1Cl`, the inhibition is 36% (inactive).

As for `O=C(NNS(=O)(=O)c1ccc(F)cc1)C1CCCCC1`, the inhibition is 18.4% (inactive).

Take `O=C(NNC(=S)Nc1ccc(F)cc1)[C@H]1C[C@@H]1c1ccccc1`: the inhibition was 76.8% (active).

Consider `CC(C)CCNC(=O)c1ccc2c(Cl)c3c(nc2c1)CCC3`, for which the inhibition was 23.9% (inactive).

`Cn1c(-c2ccc(F)cc2)cnc1SCC(=O)NNC(=O)Cc1ccccc1`: the inhibition was 10.2% (inactive).

In the case of `Cc1ccc(Nc2nc(-c3sc(NC(=O)c4ccccc4)nc3C)cs2)cc1`, the inhibition was 37.9% (inactive).

With `COc1ccc(-c2nnc(NC(=O)CS(=O)(=O)c3ccc(Cl)cc3)o2)c(OC)c1`, the inhibition is 46.9% (inactive).

On to `Cc1nnc(SCC(N)=O)n1CC1CCCO1` (configuration not stated), for which the inhibition was 14.5% (inactive).

On to `CCCn1c(=O)c(C(=O)Nc2cc(C)ccn2)c(O)c2ccccc21`, for which the inhibition is -7.8% (inactive).

For `COc1ccc(OC)c(-n2nnnc2SCC(=O)Nc2cc(C)ccc2OC)c1`, the inhibition was -22.4% (inactive).

For the compound `Oc1c(C(c2cccs2)N2CCN(c3ccc(F)cc3)CC2)sc2ncnn12` (configuration not stated), the inhibition is 19.3% (inactive).

For the compound `O=C(O)c1[nH]c2ccccc2c1C(c1cccc(O)c1)c1c(C(=O)O)[nH]c2ccccc12`, the inhibition was 14.1% (inactive).

With `O=c1c2ccccc2nnn1CSc1nnnn1-c1ccccc1`, the inhibition is 8% (inactive).

`CC(=O)OCCN(CCCn1c(-c2ccncc2)nc2ccccc21)c1nc(-c2ccc(C)cc2)cs1`: the inhibition was 20.2% (inactive).

In the case of `COC(=O)c1sccc1NC(=O)CC1C(=O)NCCN1C(=O)Nc1ccc(F)cc1F` (configuration not stated), the inhibition was 31.6% (inactive).

Take `COc1ccc(-n2cnnc2SCC(=O)Nc2cccc([N+](=O)[O-])c2)cc1`: the inhibition was -3.1% (inactive).

As to `Cc1cc(C)c(C#N)c(N2CCC(C(N)=O)CC2)n1`, the inhibition was -42.6% (inactive).

`CC(=O)Nc1cccc(/C(C)=N/NC(=O)c2ccccc2Cl)c1`: the inhibition is 16.2% (inactive).

With `COC(=O)c1ccc(CNC(=O)C2CCC(=O)N(Cc3ccccn3)C2)cc1` (configuration not stated), the inhibition was 11.9% (inactive).

In the case of `Nc1ccc(C(=O)Nc2ccccc2N)cc1`, the inhibition is 8.3% (inactive).

In the case of `Cc1ccc(N(CC(=O)NCC2CCCO2)C(=O)CNS(=O)(=O)c2ccc(Cl)cc2)cc1` (configuration not stated), the inhibition is 32.5% (inactive).

`CCCCNC(=O)CSc1nnc(-c2ccco2)n1C`: the inhibition was 4.7% (inactive).

As for `CC(C)Cc1nnc(NC(=O)CN2C(=O)NC3(CCCCC3)C2=O)s1`, the inhibition was 24% (inactive).

On to `COC(=O)c1sc(N)c(C(=O)OC)c1COC(=O)CNS(=O)(=O)c1ccc(C)cc1`, for which the inhibition is 1.7% (inactive).

Consider `COc1ccc(C(=O)CSc2nnc(-c3ccco3)o2)cc1`, for which the inhibition was 36.7% (inactive).

With `Cn1c(-c2ccc(F)cc2)cnc1SCC(=O)NCc1ccco1`, the inhibition was 65.2% (active).

With `COc1ccccc1NC(=O)CSc1nnc(C)n1CC1CCCO1` (configuration not stated), the inhibition is 2.5% (inactive).

With `Cc1ccccc1N1CCN(C2CCCN(C(=O)c3cn4c(C)cccc4n3)C2)CC1` (configuration not stated), the inhibition was 22.3% (inactive).

As to `COc1cc(/C=N/n2c(C)n[nH]c2=S)ccc1OCc1ccccc1`, the inhibition was 69.1% (active).

With `O=C(CSc1nnc(-c2cccnc2)n1Cc1ccco1)c1ccc(Cl)cc1`, the inhibition was 79.6% (active).

Turning to `C=CCn1c(SCn2nnc3ccccc3c2=O)nnc1-c1ccc(Cl)cc1`, the inhibition is 94.8% (active).

Regarding `Cc1ccc(NC(=O)C2CCCN2S(=O)(=O)c2cccc3cccnc23)c(C)c1` (configuration not stated), the inhibition was 70.1% (active).

In the case of `CC(Oc1ccc2ccccc2c1)C(=O)NNC(=S)NC(=O)c1ccco1` (configuration not stated), the inhibition was 96.9% (active).

For the compound `COc1ccccc1OCCNC(=O)CCNC(=O)c1ccccc1Cl`, the inhibition was 23.8% (inactive).
